# Assay results: PubChem BioAssay (Tox21)
# Values joined by “and” are separate entries in the source; they are usually repeats but may differ in a detail not shown here. Equal entries are not always repeated. Results filed as inconclusive are left out. A call without a number means that no potency is given here. Some structures have more than one record in an assay (separate samples or runs), and their calls can disagree. Active and inactive are the calls of the source. The call rests on the fitted dose curve; in most records, active means well fitted curve in the direction sought with a large enough effect in the repeat runs; inconclusive means weak or mixed curves; inactive means no such curve, though single readings can be large; an effect the other way counts as inactive or inconclusive.
# Target: Voltage-gated inwardly rectifying potassium channel KCNH2 (Homo sapiens) (UniProt Q12809)
# Assay: Human Ether-a-go-go-Related Gene (hERG) channel small molecule antagonists: fluorescence cell-based qHTS assay (AID 1671200)
# Conditions: hERG-U2OS cells, FluxOR thallium flux fluorescence; series mostly up to 76.8 µM
# How it was run: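 Thallium flux as potassium surrogate: FluxOR II dye loaded 1 h at room temperature into hERG-expressing U2OS cells, then stimulus buffer added after 10 min. Kinetic 480 nm excitation/540 nm emission read, 2 min.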
# Further: nearly all actives have a fitted effect of over 50% in size.
# Chain of Voltage-gated inwardly rectifying potassium channel KCNH2 (Homo sapiens) (Q12809 whole entry, looked up): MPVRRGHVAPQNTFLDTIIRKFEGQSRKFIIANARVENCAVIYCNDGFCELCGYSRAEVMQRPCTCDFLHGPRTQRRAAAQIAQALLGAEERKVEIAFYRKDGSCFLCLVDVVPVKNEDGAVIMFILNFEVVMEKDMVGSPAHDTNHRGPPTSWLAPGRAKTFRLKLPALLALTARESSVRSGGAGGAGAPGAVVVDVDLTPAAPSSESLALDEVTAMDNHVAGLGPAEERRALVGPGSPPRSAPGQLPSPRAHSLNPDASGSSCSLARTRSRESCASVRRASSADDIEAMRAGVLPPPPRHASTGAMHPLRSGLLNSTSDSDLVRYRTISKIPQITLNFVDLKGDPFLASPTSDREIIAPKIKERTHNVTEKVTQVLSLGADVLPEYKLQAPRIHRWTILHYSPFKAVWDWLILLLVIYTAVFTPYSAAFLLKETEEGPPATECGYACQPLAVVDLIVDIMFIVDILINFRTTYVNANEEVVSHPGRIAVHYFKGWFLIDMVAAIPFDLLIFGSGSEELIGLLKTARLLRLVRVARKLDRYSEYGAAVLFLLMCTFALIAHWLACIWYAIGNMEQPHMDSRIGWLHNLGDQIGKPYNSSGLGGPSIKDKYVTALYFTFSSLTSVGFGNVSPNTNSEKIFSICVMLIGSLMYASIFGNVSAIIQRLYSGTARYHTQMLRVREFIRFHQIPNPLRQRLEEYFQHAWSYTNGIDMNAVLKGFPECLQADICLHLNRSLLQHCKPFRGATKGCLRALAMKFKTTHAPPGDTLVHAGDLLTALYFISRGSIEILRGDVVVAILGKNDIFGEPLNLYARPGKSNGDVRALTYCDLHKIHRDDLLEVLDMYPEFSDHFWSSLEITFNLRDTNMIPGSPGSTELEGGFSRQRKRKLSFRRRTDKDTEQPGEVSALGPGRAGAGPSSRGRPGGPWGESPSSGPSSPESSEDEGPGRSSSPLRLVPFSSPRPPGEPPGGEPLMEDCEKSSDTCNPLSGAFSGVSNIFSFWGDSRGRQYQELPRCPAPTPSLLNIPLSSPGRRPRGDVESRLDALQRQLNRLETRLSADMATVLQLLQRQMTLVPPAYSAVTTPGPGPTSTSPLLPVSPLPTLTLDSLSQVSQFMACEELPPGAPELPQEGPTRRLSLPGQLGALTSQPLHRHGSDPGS
row,Compound,Potency
1,c1ccc2ccccc2c1,inactive
2,C=C(C)C(=O)OCCCCCCCCCCCC,inactive
3,Oc1ccc2ccccc2c1,inactive
4,CN(CCOc1ccc(CC2SC(=O)NC2=O)cc1)c1ccccn1 (configuration not stated),inactive
5,C=C(C)C(=O)OCCC[Si](OC)(OC)OC,inactive

# Target: Cytochrome P450 3A4 (Homo sapiens) (UniProt P08684)
# Assay: Cytochrome P450 Family 3 Subfamily A Member 4 (CYP3A4) small molecule antagonists: luciferase reporter qHTS assay (AID 1671201); further: potency means the concentration at half of the fitted maximal effect
# Conditions: P450-Glo CYP3A4 enzyme, luciferin luminescence, 1 h; series mostly up to 115 µM
# How it was run: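 Recombinant human CYP3A4 converts a proluciferin substrate to luciferin over 1 h at room temperature after NADPH regeneration solution is added (compound preincubated 10 min); detection reagent stops reaction, luminescence read 20 min later as relative units.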
# Chain of Cytochrome P450 3A4 (Homo sapiens) (P08684 whole entry, looked up): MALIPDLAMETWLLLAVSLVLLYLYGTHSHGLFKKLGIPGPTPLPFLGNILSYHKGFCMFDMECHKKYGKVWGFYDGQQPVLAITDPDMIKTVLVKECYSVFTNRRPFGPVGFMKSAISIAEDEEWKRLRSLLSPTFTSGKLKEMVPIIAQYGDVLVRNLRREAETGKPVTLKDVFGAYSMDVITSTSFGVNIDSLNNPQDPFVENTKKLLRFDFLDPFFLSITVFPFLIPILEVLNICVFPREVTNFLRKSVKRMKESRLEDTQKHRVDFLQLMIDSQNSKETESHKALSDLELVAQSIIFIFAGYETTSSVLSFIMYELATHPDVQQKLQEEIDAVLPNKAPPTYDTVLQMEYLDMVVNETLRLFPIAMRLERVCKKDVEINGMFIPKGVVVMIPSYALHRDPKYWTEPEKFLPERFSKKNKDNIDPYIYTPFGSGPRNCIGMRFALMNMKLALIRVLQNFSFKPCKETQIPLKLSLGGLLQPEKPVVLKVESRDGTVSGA
row,Compound,Potency
1,O=C1CCCCC1,inactive
2,OCC1CCCO1 (configuration not stated),inactive
3,C=C1C2CCC(C2)C1(C)C (configuration not stated),inactive
4,CCC(C)C=O (configuration not stated),inactive
5,Cc1cc(Cc2ccc(N)c(C)c2)ccc1N,894 nM (active) and 2.52 µM (active)
6,CC(=O)Nc1ccc(C(=O)O)cc1,inactive
7,Oc1c(Cl)cc(Cl)c(Cl)c1Cl,inactive
8,Nc1c(S(=O)(=O)O)cc(Br)c2c1C(=O)c1ccccc1C2=O,inactive
9,CCCCNC(N)=O,inactive
10,CCCCC/C=C\C/C=C\CCCCCCCC(=O)OC,inactive and 7.1 µM (active)
11,C=C(C#N)C(=O)OCC,inactive
12,Oc1ccc(OCc2ccccc2)cc1,inactive
13,CCOC(=O)/C=C\C(=O)OCC,inactive
14,OCCOCCOCCOCCO,inactive
15,O=C(O)c1cc(-c2ccccc2)nc2ccccc12,inactive
16,Cc1ccc(N)c(S(=O)(=O)O)c1,inactive

row,Compound,Potency
1,CC1COc2ccccc2N1C(=O)C(Cl)Cl (configuration not stated),inactive
2,COC(=O)Nc1nc2ccc(Sc3ccccc3)cc2[nH]1,inactive
3,CC1=CC[C@H]2C[C@@H]1C2(C)C,inactive
4,CCOC(=O)C1OC1c1ccccc1 (configuration not stated),inactive
5,OC[C@@H](O)[C@H](O)[C@H](O)[C@@H](O)CO,inactive
6,COC(=O)c1ccc(C(=O)OC)cc1,inactive
7,CC1=C(/C=C/C(C)=C/C=C/C(C)=C/CO)C(C)(C)CCC1,18.1 µM (active) and 11.9 µM (active)
8,COCC(C)O (configuration not stated),inactive
9,c1ccc2ccccc2c1,inactive
10,C=C(C)C(=O)OCCCCCCCCCCCC,inactive
11,CCCCOCCOCCOC(=O)CCCCC(=O)OCCOCCOCCCC,20.1 µM (active) and 31.7 µM (active)
12,CCc1ccc(O)cc1,inactive
13,CCCCCCCCCCCCN,inactive
14,C=C(C)C(=O)OCCC[Si](OC)(OC)OC,3.14 µM (active) and 63.3 µM (active)
15,CCCCCCCCCCC=CC1CC(=O)OC1=O (configuration not stated),inactive
16,CC[Si](OC(C)=O)(OC(C)=O)OC(C)=O,3.17 µM (active) and 35.6 µM (active)
